The panel holds about 79,000 compounds, 15% with a hit somewhere; the sample as a whole holds those more often. No stated cut-off is given here; in the data, active means growth inhibition above about 70%; inactive means the rest.
How the values were obtained:
[1] = NCI Yeast Anticancer Drug Screen. Data for the rad50 strain (AID 155);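 further: 0% = growth of vehicle-only cultures of the same strain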; details: S. cerevisiae rad50 strain growth inhibition; at 50.0 µM; hits give high values
How it was run: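 Yeast carrying a defined DNA repair defect were exposed to test compounds, and growth was compared with vehicle-treated controls to give percent inhibition.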

[2] = NCI Yeast Anticancer Drug Screen. Data for the mec2-1 strain (AID 157); details: S. cerevisiae mec2-1 strain, at 50.0 µM, hits give high values
How it was run: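 Vehicle-treated cultures served as reference for growth inhibition of compound-exposed mec2-1 yeast.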

[3] = NCI Yeast Anticancer Drug Screen. Data for the sgs1 mgt1 strain (AID 161);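 further: 0% = growth of cultures given vehicle only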; details: S. cerevisiae sgs1 mgt1 strain, at 50.0 µM, hits give high values
How it was run: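 Mutant yeast exposed to compound; growth scored against vehicle-only wells.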

[4] = NCI Yeast Anticancer Drug Screen. Data for the cln2 rad14 strain (AID 165);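 further: 0% = growth equal to vehicle treated cultures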; details: S. cerevisiae cln2 rad14 strain, at 50.0 µM, hits give high values
How it was run: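 Each compound was tested on cln2 rad14 yeast. Inhibition of growth was calculated against vehicle-exposed controls.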

[5] = NCI Yeast Anticancer Drug Screen. Data for the bub3 strain (AID 167); details: S. cerevisiae bub3 mutant strain, at 50.0 µM, hits give high values
How it was run: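 Compounds were applied to a genetically altered yeast strain carrying a cell-cycle control defect. Growth inhibition was scored against vehicle-treated controls.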

[6] = NCI Yeast Anticancer Drug Screen. Data for the mlh1 rad18 strain (AID 175); details: S. cerevisiae mlh1 rad18 strain growth inhibition; at 50.0 µM; hits give high values
How it was run: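 Vehicle-treated cultures served as the reference for growth inhibition in a yeast strain carrying DNA damage repair alterations exposed to each compound.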

Measured: growth inhibition

Oc1ccc(C2=NNC(c3ccc(O)cc3)=NN2)cc1
inactive: [1] 12.7% | [2] 11.9% | [3] 17% | [4] 21.1% | [5] 12.8% | [6] 10.1%

C1CCC(C2CCCC[N-]2)[N-]C1.[Cl][Cu][Cl] (stereo unspecified)
inactive: [1] 7.35% | [2] 10.3% | [3] 9.85% | [4] 9.6% | [5] -4.85% | [6] 13.7%

NC(Cc1ccc(O)cc1)C(=O)NCCS(=O)(=O)O (stereo unspecified)
inactive: [1] 1.5% | [2] 9.85% | [3] 26.7% | [4] 11.2% | [5] 18.6% | [6] 0.65%

CC1(C)OC(=O)N=C1c1ccc(F)cc1
inactive: [1] -9.3% | [2] 7.7% | [3] -1.25% | [4] 2% | [5] -1.65% | [6] 17.4%

COC(=O)c1ccc(F)cc1
inactive: [1] -53.9% | [2] -25.9% | [3] -25.5% | [4] -1.45% | [5] -51.6% | [6] -46.3%

S=c1nc[nH]c2nc(Cl)[nH]c12
inactive: [1] -5.45% | [2] -18.6% | [3] -21.6% | [4] -0.25% | [5] -26.6% | [6] 4%

CC(=O)Nc1ccc(NC(=O)C2CC3C=CC2C3)cc1 (stereo unspecified)
inactive: [1] 7.55% | [2] -11% | [3] -33% | [4] 3.1% | [5] -10.7% | [6] 23.2%

O=C(Nc1ccccc1)c1cc2ccccc2oc1=O
inactive: [1] 6.95% | [2] -2.65% | [3] -4.5% | [4] 4.75% | [5] -13.2% | [6] 9.55%

COCc1ccccc1P(c1ccccc1COC)c1ccccc1COC
inactive: [1] 31% | [2] 18.9% | [3] 42% | [4] 16.2% | [5] 10.5% | [6] 36%

CC1=C(C(=O)Nc2cc(F)c(F)cc2F)C(c2cccc([N+](=O)[O-])c2)C(C(=O)Nc2ccccc2C(F)(F)F)=C(C)N1 (stereo unspecified)
inactive: [1] 20.4% | [2] 21.8% | [3] 8.4% | [4] 2.15% | [5] 9.75% | [6] -2.65%

CC(=O)OCC(OC(C)=O)C(OC(C)=O)C(/C=C/N=[N+]([O-])c1ccccc1)OC(C)=O (stereo unspecified)
inactive: [1] 49% | [2] 31.5% | [3] 45.5% | [4] 42.6% | [5] 48.6% | [6] 44.9%

Nc1ccccc1/C(O)=C1/CCOC1=O
inactive: [1] 0.6% | [2] -23.6% | [3] 2.15% | [4] 1.5% | [5] 15.3% | [6] -3.2%

O=P(O)(O)CCC(O)CO (stereo unspecified)
inactive: [1] -12.5% | [2] 10.3% | [3] -11.6% | [4] -78.2% | [5] 4.6% | [6] -17.5%

O=c1oc2ccccc2c(N2CCCCC2)c1Cl
inactive: [1] 1.6% | [2] 40.6% | [3] 12.3% | [4] 22.1% | [5] 17.6% | [6] 15%

O=C(O)c1cc(=O)[nH]c(=O)[nH]1.[Cu+2]
inactive: [1] -15.8% | [2] 8.7% | [3] -18.4% | [4] -35.3% | [5] -30.4% | [6] -16.2%

O=c1c(Br)nn(C(c2ccccc2)c2ccccc2)c(=O)n1C(c1ccccc1)c1ccccc1
inactive: [1] 23.1% | [2] 2.25% | [3] 10.1% | [4] 15.8% | [5] 3.6% | [6] 13.1%

O=[N+]([O-])c1ccc(N=Nc2c(O)[nH]c3ccc(Br)cc23)c([N+](=O)[O-])c1
inactive: [1] 9.75% | [2] -21.2% | [3] 2.15% | [4] -23.1% | [5] -20.6% | [6] 5.5%

O=C(/C=C(\C(=O)c1ccccc1)c1ccccc1)c1ccc(Cl)cc1
inactive: [1] -12% | [2] 8.5% | [3] -4.45% | [4] 1.05% | [5] -13.1% | [6] -24.6%

CCCSc1nnc(SCCC)c2[nH]cnc12
inactive: [1] 0.85% | [2] -5.45% | [3] 0.95% | [4] -22.3% | [5] 2.4% | [6] -8.7%

Cc1ccc(C)c(NC(=O)Nc2cccc(Cl)c2)c1
inactive: [1] -6.1% | [2] 21.2% | [3] -5.85% | [4] -4.95% | [5] 9.4% | [6] -7.65%

C/C(CC(O)(C(F)(F)F)C(F)(F)F)=N\NC(N)=S
inactive: [1] -30.1% | [2] -14.7% | [3] -12.9% | [4] 9.55% | [5] 7.1% | [6] -9.3%

O=C1C=C2SCCN2C(=O)C1
inactive: [1] -5.9% | [2] -33.8% | [3] -9.15% | [4] -2.85% | [5] -5.85% | [6] 14.9%

CC(=O)c1cccc2ccccc12
inactive: [1] -7.8% | [2] 5.55% | [3] 3.65% | [4] -9.1% | [5] -11.1% | [6] -5.95%

COc1ccc(C)cc1CC(=O)O
inactive: [1] 7.5% | [2] 3.05% | [3] -21.4% | [4] 4.1% | [5] 6.25% | [6] -9.2%

Clc1ccc2ncccc2c1
inactive: [1] 29.8% | [2] 18% | [3] 7.7% | [4] -24.1% | [5] 7.95% | [6] 17%

CCOc1ccc(C(=O)C=O)cc1
inactive: [1] 11.6% | [2] -5.65% | [3] 11.4% | [4] -0.7% | [5] 9.55% | [6] 27.2%

CCOC(=O)Cc1ccccn1
inactive: [1] 5.8% | [2] -22.5% | [3] -37.7% | [4] -14.3% | [5] -14.9% | [6] -6%

CS(=O)(=O)CC(O)c1ccccc1 (stereo unspecified)
inactive: [1] 4.8% | [2] -3.2% | [3] 2.95% | [4] -12.7% | [5] 6.65% | [6] -21.4%

O=C(O)CCCCC(=O)c1ccccc1
inactive: [1] 30.6% | [2] 12.2% | [3] 21% | [4] -0.25% | [5] 26.6% | [6] 24.9%

COc1ccc(NC(C)=O)cc1[N+](=O)[O-]
inactive: [1] -4.6% | [2] -7.7% | [3] -1.7% | [4] -13.3% | [5] -18.3% | [6] 6.15%

CC(C)(C)C(=O)[CH-]C(=O)C(F)(F)F.CC(C)(C)C(=O)[CH-]C(=O)C(F)(F)F.CC(C)(C)C(=O)[CH-]C(=O)C(F)(F)F.[Ru+3]
inactive: [1] 25.8% | [2] -4.65% | [3] 1.7% | [4] -1.35% | [5] 8.5% | [6] 24.4%

CCOC(=O)c1c(NC2=NCCC2)n[nH]c1N
inactive: [1] 7.05% | [2] 14.8% | [3] 15% | [4] 14.7% | [5] -18.6% | [6] 5.9%

COc1cc(C=Nc2ccc3c(c2)OCO3)ccc1OC(=O)c1ccccc1
inactive: [1] 5.3% | [2] 7.6% | [3] 8.35% | [4] 8.25% | [5] 12.9% | [6] -5.5%

Cc1nc(N)nc2c1ncn2CCO
inactive: [1] 14.6% | [2] 16.1% | [3] 9.6% | [4] -4.25% | [5] 24.9% | [6] 9.85%

CC1CCCC(C)N1 (stereo unspecified)
inactive: [1] 2.5% | [2] -9.05% | [3] -1.75% | [4] -1.95% | [5] 1.5% | [6] 10.8%

N=C(CC(=O)Nc1ccccn1)c1ccccc1
inactive: [1] 1.25% | [2] -28.7% | [3] -23.3% | [4] -32% | [5] -20.9% | [6] -16.6%

O=[N+]([O-])c1ccc(C2NC(c3ccccc3)c3c(ccc4ccccc34)O2)cc1 (stereo unspecified)
inactive: [1] 41% | [2] 2.75% | [3] 23.8% | [4] -1.35% | [5] -0.25% | [6] 4.3%

O=C1OCC2C(=O)N3Cc4cc5ccccc5nc4C3CC12 (stereo unspecified)
inactive: [1] 11.9% | [2] 10.2% | [3] -2.5% | [4] 8.85% | [5] -15.8% | [6] 9.55%

Cc1c2oc3c(C)ccc(C(=O)NCCN4CCCC4)c3nc-2c(C(=O)NCCN2CCCC2)c(N)c1=O
inactive: [1] 64.5% | [2] 17.4% | [3] 5.9% | [4] 4.2% | [5] 3.6% | [6] 9.65%

CCN(CC)CC(C(=O)Nc1c(C)cccc1C)/C(C)=N\NC(=O)C[N+](C)(C)C (stereo unspecified)
inactive: [1] 19.4% | [2] 4.85% | [3] -26.6% | [4] -21.8% | [5] -0.7% | [6] -1.9%

N#CCCCCC12C3C(=O)N(c4ccccc4)C(=O)C3ON1O[C@@H]1C(=O)N(c3ccccc3)C(=O)[C@@H]12 (stereo partly specified)
inactive: [1] 43.4% | [2] 19.3% | [3] 26.7% | [4] 49.9% | [5] 33.5% | [6] 44.4%

— PubChem BioAssay (NCI)
